PubChem BioAssay AID493201 (National Center for Advancing Translational Sciences (NCATS), 2011)
Records with an inconclusive call do not appear. The source made the active and inactive calls. The call rests on the fitted dose curve; in most records, active means well fitted activation curve with a large enough effect; inconclusive means small, poorly fitted or top-dose-only effect; inactive means no such curve, though single readings can be large or run the other way.

Assay: qHTS Assay for Identifying a Potential Treatment of Ataxia-Telangiectasia: Secondary assay (no NCS) hit validation;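 further: phosphorylated KAP1 signal as a proxy for ATM-like kinase activity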; on activation: 0% is about no effect
Details: A-T patient fibroblasts, AlphaLISA, no DNA damage added, 90 min; series mostly up to 76.9 µM; activation: at the top concentration
In short: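 hTERT-immortalized A-T patient fibroblasts (F2112), 500 cells/well, exposed to compounds at up to 76.7 uM final without NCS at 37C. KAP-1 phosphorylation measured by AlphaLISA after lysis and 6 h detection at 25C.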
Potency means the concentration at half of the fitted maximal effect.

| SMILES | activation | Potency |
| --- | --- | --- |
| O=c1c(-c2ccc(Cl)cc2)c[nH]n1-c1ccccc1 | -1.08% (inactive) | – |
| Nc1ccc2ncccc2c1 | 3.23% (inactive) | – |
| O=C(C(c1ccccc1)c1ccccc1)N1CC[C@@]2(O)CCCC[C@H]2C1 | 11.9% (inactive) | – |
| Cc1ccc(-c2noc(CCC(=O)NC3CCN(Cc4ccccc4)CC3)n2)cc1 | 4.3% (inactive) | – |
| Clc1cccc(Cl)c1CSc1nnc(-c2ccncc2)s1 | – | 41.2 µM (active) |
| COc1cccc(OC)c1C(=O)NC(=O)Nc1c(C)cccc1C | -1.74% (inactive) | – |
| CSc1nc(SCC(=O)O)c2c3c(sc2n1)COC(C)(C)C3 | 13.9% (inactive) | – |
| CC(C)(CO)NC(=O)c1ccc2c(c1)C(=O)c1ccccc1-2 | 0% (inactive) | – |
| CCOc1cccc(C(=O)Nc2ccccc2N2CCN(C(=O)C(C)C)CC2)c1 | -5.38% (inactive) | – |
| CCn1c2ccccc2c2c3ncc4cccn4c3ccc21 | – | 36.8 µM (active) |
| COc1ccccc1[C@H]1C(c2cccc(Cl)c2)=NN(c2ccccc2)[C@@H]1CO | 0% (inactive) | – |
| Cc1nc(Nc2ccc(Cl)cc2)c2oc3ccccc3c2n1 | -1.08% (inactive) | – |
| COc1ccc2nc(NCCCNC(=O)c3cc(OC)c(OC)c(OC)c3)c(C#N)cc2c1 | 6.45% (inactive) | – |
| Cc1cccc(NC(=O)/C(C#N)=C/c2ccc(F)cc2)n1 | – | 1.84 µM (active) |
| CC(C)(C)NC(=O)c1cccc2c1-c1ccccc1C2=O | -6.45% (inactive) | – |
| CC1C(c2ccccc2)N(C)C(c2ccccc2)CC1(O)c1ccccc1 (stereo not given) | – | 13 µM (active) |
| Cc1ccnc(NC(=O)c2ccccc2NC(=O)c2ccccc2)c1 | 3.23% (inactive) | – |
| COc1ccc(N(CCC#N)C(=O)/C(C#N)=C\c2cccs2)cc1 | -4.35% (inactive) | – |

| SMILES | activation | Potency |
| --- | --- | --- |
| Cc1ccc(C(=O)Nc2sc3c(c2C(=O)O)CCCCC3)o1 | – | 0.232 µM (active) |
| CC(=O)Nc1ccc(NC(=O)CSc2nnnn2-c2ccc(F)cc2)cc1 | 2.61% (inactive) | – |
| COc1ccc(-n2c(=S)[nH]c3ccccc3c2=S)cc1 | -3.23% (inactive) | – |
| CC1CCCC(C)N1CCCNC(=O)Cn1ncc2c3ccccc3n(C)c2c1=O (stereo not given) | – | 14.6 µM (active) |
| CCCN1C2CCCC1CC(NC(=S)Nc1cccc(C)c1C)C2 (stereo not given) | 31.4% (inactive) | – |
| COc1ccc(CNC(=O)CN2C(=O)CSc3ccc(S(=O)(=O)N4CCOCC4)cc32)c(OC)c1 | 9.57% (inactive) | – |
| COc1cccc(/C=N/NC(=O)c2cc3cc([N+](=O)[O-])ccc3s2)c1O | – | 46.3 µM (active) |
| CC(=O)c1sc2nc(C)c3c(c2c1N)CCCC3 | 46.1% (inactive) | – |
| CCOC(=O)CN(C(=O)CSc1nnc(COc2ccc(OC)cc2)n1CC)c1ccccc1 | 5.38% (inactive) | – |
| CC(=O)Nc1ccc(NC2=CC(=O)c3ccccc3C2=O)cc1 | -3.23% (inactive) | – |
| COCCCNC(=O)c1c[nH]c2ccc(S(=O)(=O)N(C)c3ccccc3C)cc2c1=O | -5.93% (inactive) | – |
| CC12CCC(C(=O)NNc3ccc([N+](=O)[O-])cc3)(OC1=O)C2(C)C (stereo not given) | 34.4% (inactive) | – |
| COc1cccc(CN(C)CC(=O)NCc2ccc(F)cc2)c1OC | -5.38% (inactive) | – |
| CCOc1ccccc1CNC(=O)Cn1c(=O)oc2ccccc21 | – | 32.8 µM (active) |
| O=C(c1nn2c(C(F)(F)F)cc(-c3ccc(F)cc3)nc2c1Cl)N1CCOCC1 | 0.87% (inactive) | – |
| OC1(CC#CCN2CCCCC2)c2ccccc2-c2ccccc21 | -14.4% (inactive) | – |
| COc1ccc(CCn2c(S)nc3ccccc3c2=O)cc1 | – | 41.2 µM (active) |
